Assay outcomes: PubChem BioAssay, National Center for Advancing Translational Sciences (NCATS)
A selection: hits, their analogues and other compounds. The true share with any hit is near 19%.
TDP1 cell CPT: qHTS for Inhibitors of human tyrosyl-DNA phosphodiesterase 1 (TDP1): qHTS in cells in presence of CPT | chicken DT40 Tdp1-/-;hTDP1 cells + 20 nM CPT, ATP luminescence, 48 h | Potency, µM (series often up to 46.2 µM), without a hit: at the top dose activity change, negative = growth inhibition, actives largely listed as inhibitors | hit rate 12% among 420,000; note: potency is the fitted concentration of half-maximal effect; % is set by controls: 0 for no effect and ±100 for the full control effect; nearly all actives have a fitted effect of over 55% in size
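Chicken DT40 Tdp1-/- cells stably complemented with human TDP1 were seeded at 400 cells/well in medium containing 20 nM camptothecin, exposed to pin-transferred compounds, and grown at 37 °C for at least 48 hr. Viability was read as ATP luminescence.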
HepG2 tox: qHTS for Inhibitors of TGF-b: Cytotox Counterscreen; HepG2 CAGA-GFP viability, ATP luminescence, 18 h; Potency, µM (series often up to 46.1 µM), for the others: at the top dose activity change, negative = cytotoxicity, hits mostly cytotoxic; hit rate 0.76% among 410,000; AID 588856, 2011; note: potency is the fitted concentration of half-maximal effect
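HepG2 CAGA-GFP cells (1000/well, DMEM with 1% FBS) received compound, then TGF-beta at 500 pg/mL final, and were incubated 18 hours at 37 degrees C. Viability was read by CellTiter-Glo luminescence. Media-only wells were set as complete cell-killing and DMSO as no toxicity.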
TGFb SMAD3 inh: qHTS for Inhibitors of TGF-b; HepG2 CAGA-GFP TGF-b/SMAD3 reporter, GFP fluorescence, 18 h; TGF-beta stimulated, 500 pg/mL final; Potency, µM (titrated, usually from 46.1 µM), inactives show at the highest dose activity, negative = inhibition, usual class: inhibitors; hit rate 1.2% among 410,000; note: potency is the fitted concentration of half-maximal effect; % is set by controls: 0 for no effect and ±100 for the full control effect; nearly all actives have a fitted effect of over 65% in size
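Cell-based qHTS in HEPG2 carrying a CAGA-GFP Smad reporter; compounds added before 500 pg/mL final TGF-beta, 18 h incubation at 37 degrees C, GFP fluorescence quantified per cell by imaging cytometry.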
IL1B secr inh: qHTS for Inhibitors of Inflammasome Signaling: IL-1-beta AlphaLISA Primary Screen | THP-1 LPS/ATP IL-1B secretion, AlphaLISA, 16 h; active compounds read low | activity change, % at 57.5 µM | hit rate 4.7% among 360,000; in the data active = activity change below about -50%; inconclusive = mostly about -30% to -49%; note: % is set by controls: 0 for no effect and ±100 for the full control effect
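Secreted IL-1B measured by AlphaLISA bead assay after 16 h compound exposure of THP-1 cells; compounds (final up to 57.5 uM) added 1 h before LPS (250 ng/mL) and ATP (1.25 mM) stimulation; lower signal means less secretion.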
ASM inhibitor: Inhibitors of Secretory Acid Sphingomyelinase (S-ASM): qHTS; Sphingomyelin phosphodiesterase (Homo sapiens), P17405; placental ASM, HMU-PC fluorogenic substrate, 60 min; Potency, µM (titrated, usually from 57.5 µM), without a hit: at the highest dose activity change, negative = inhibition, actives largely listed as inhibitors; hit rate 0.006% among 340,000; AID 504937, 2011; note: potency is the fitted concentration of half-maximal effect
Target sequence (P17405 47-631 limits assumed): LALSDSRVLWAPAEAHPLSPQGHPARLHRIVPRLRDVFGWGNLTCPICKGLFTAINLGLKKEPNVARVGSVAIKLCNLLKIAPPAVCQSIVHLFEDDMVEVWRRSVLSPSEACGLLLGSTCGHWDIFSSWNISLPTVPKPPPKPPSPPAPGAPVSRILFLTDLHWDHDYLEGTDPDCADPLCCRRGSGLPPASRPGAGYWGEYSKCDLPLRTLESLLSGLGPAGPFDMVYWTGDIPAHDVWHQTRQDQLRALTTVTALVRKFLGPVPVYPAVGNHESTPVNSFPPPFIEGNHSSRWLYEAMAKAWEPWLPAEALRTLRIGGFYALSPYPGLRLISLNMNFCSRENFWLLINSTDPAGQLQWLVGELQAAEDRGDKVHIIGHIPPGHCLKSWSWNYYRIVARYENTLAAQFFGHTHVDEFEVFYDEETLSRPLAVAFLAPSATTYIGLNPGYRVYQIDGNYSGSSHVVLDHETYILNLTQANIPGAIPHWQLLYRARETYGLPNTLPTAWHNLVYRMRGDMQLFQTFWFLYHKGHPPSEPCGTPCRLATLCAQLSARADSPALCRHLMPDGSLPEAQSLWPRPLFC
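Fluorescence read-out (Ex 386 nm, Em 447 nm) after stopping the reaction at pH 10. Enzyme: ASM from human placenta; substrate HMU-PC0, 9 uM final; 60 min, 37 °C. Compound preincubation 10 min, ambient temperature.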
DT40 TDP1 no CPT: qHTS for Inhibitors of human tyrosyl-DNA phosphodiesterase 1 (TDP1): qHTS in cells in absence of CPT; DT40 Tdp1-/- hTDP1 cells, no CPT, ATP luminescence, 48 h; Potency, µM (doses to about 46.2 µM), for the others: at the top dose activity change, negative = growth inhibition, most hits filed as inhibitors; hit rate 15% among 420,000; note: potency is the fitted concentration of half-maximal effect; % is set by controls: 0 for no effect and ±100 for the full control effect; nearly all actives have a fitted effect of over 55% in size
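DT40 Tdp1-/-;hTDP1 cells, no CPT (DMSO vehicle only), 400 cells/well; compounds pin-transferred; ≥48 hr, 37 °C; CellTiter-Glo 30 min RT dark, luminescence read.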
* = called active by the depositor; i = inactive; ? = inconclusive; . = no result given; [ ] = another dose, or the depositor's remark. Unless noted, calls come from the whole dose curve; as a rule, active = well fitted curve in the direction sought with a large enough effect; inconclusive = small, poorly fitted or top-dose-only effect, or another doubt; inactive = no such curve, though single readings can be large; an effect the other way counts as inactive or inconclusive.

SMILES	TDP1 cell CPT	HepG2 tox	TGFb SMAD3 inh	IL1B secr inh	ASM inhibitor	DT40 TDP1 no CPT
Cc1cc(C(=O)COc2cccnc2[N+](=O)[O-])c(C)n1-c1ccccc1	?	1.9%	15.3%	9.6	4.7%	20.6µM*
Cc1ccc(-n2ncc3c(NCc4ccccc4)ncnc32)cc1	?	24.9%	8.1%	1.6	1.5%	-27.2%
COc1ccc(S(=O)(=O)N2CCCCC2)cc1NC(=O)CN(C)C1CCCCC1	?	-19.6%	?	-70.4*	-2.2%	?
CCOC(=O)c1cc(-c2ccccc2)n(CCC(=O)N2CCN(c3ccc(OC)cc3)CC2)c1C	14.6µM*	-30.2%	-25.6%	-59.7*	-15.6%	23.1µM*
Cc1cccc(C(C)n2nnc3ccccc32)c1O (stereo unspecified)	23.1µM*	-2.4%	-11.3%	31.8	5.0%	?
CCC(NC(=O)C1CCCC1)c1ccccc1 (stereo unspecified)	-1.8%	5.2%	0.6%	12.6	-1.8%	-16.6%
COc1ccc(Cn2ccc3nc(C)c(C(=O)Nc4cc(OC)c(OC)c(OC)c4)cc3c2=O)cc1	?	5.2%	5.2%	.	.	?
Cc1ccc(C)c2[nH]c(=O)c(CCNC(=O)c3ccco3)cc12	-16.3%	4.8%	8.8%	-24.4	4.6%	-5.8%
O=C(N/N=C/c1cccnc1)c1cc2ccccc2o1	-3.5%	-11.0%	-0.4%	-7.3	2.5%	-21.8%
O=C(NC(c1ccc2c(c1)OCO2)c1ccccn1)C1CCN(CCOc2ccc(Cl)cc2Cl)CC1 (stereo unspecified)	?	-97.6%	?	?	.	?
O=C(COc1ccc(Nc2ccccc2)cc1)OCC(=O)N1CCCCC1	7.8%	-4.3%	-15.8%	4.8	-1.9%	17.7%
CC(C)c1nc(SCC(=O)Nc2cccc3ccccc23)n[nH]1	-19.7%	-16.8%	12.6%	6.3	-0.5%	-19.2%
CN(C)c1ccc(CNC(=O)Cn2ccc3cc(S(=O)(=O)N4CCCCCC4)ccc32)cc1	?	-18.0%	0.0%	.	.	5.8µM*
Cc1ccc(S(=O)(=O)Nc2cccc(-c3ccc4nncn4n3)c2)cc1	1.84µM*	-11.6%	-19.7%	23.6	-0.7%	2.31µM*
O=C(COc1ccccc1)Nc1cccc(-c2nc3ccccc3[nH]2)c1	?	-51.3%	?	-100.7*	-12.4%	23.1µM*
CCOC(=O)C1CCCN(C(c2ccccn2)c2c(C)[nH]c3ccccc23)C1 (stereo unspecified)	8.7%	-14.3%	-1.3%	0.0	6.4%	-0.1%
COc1ccc(/C(C)=N/Nc2nc3ccccc3n3cnnc23)cc1OC	?	-2.4%	23.1%	-4.6	7.5%	20.6µM*
CCOC(=O)c1sc(NC(=O)c2cc3c(s2)CCC(C)C3)nc1C (stereo unspecified)	-11.7%	-22.7%	-1.9%	-4.4	14.9%	?
Cc1cccc(CN2CCN(C3CN(Cc4cn(Cc5ccccc5)nn4)S(=O)(=O)C3)CC2)c1 (stereo unspecified)	?	.	.	5.5	.	?
COc1cccc(/C=N/Nc2nc(-c3cccnc3)nc3ccccc23)c1	16.4µM*	-31.3%	?	28.1	129.3%	16.4µM*
CC12CCCC(CC(=O)O)(C1)NC(=O)C2 (stereo unspecified)	11.8%	-27.2%	-6.8%	-14.5	2.1%	6.4%
Cc1ccc(CN2C(=O)c3ccccc3C2c2nnnn2-c2ccc3c(c2)OCCO3)cc1 (stereo unspecified)	?	.	.	9.4	.	16.4µM*
Cc1ccc(C)c(N=C2CCCN2Cc2ccccc2)c1C#N	?	-26.4%	-6.9%	6.2	2.5%	16.4µM*
CCCn1c(=N)n(CC(=O)O)c2ccccc21	-4.5%	-12.8%	-27.7%	0.0	3.7%	-14.2%
CCN(c1ccc(OC)cc1)S(=O)(=O)c1csc(C(=O)N2CCCC2)c1	?	1.2%	5.0%	0.0	1.5%	-13.8%
SMILES	TDP1 cell CPT	HepG2 tox	TGFb SMAD3 inh	IL1B secr inh	ASM inhibitor	DT40 TDP1 no CPT
COc1ccc(CN2CCN(Cc3c[nH]c4ccccc34)CC2CCO)c(F)c1 (stereo unspecified)	4.61µM*	0.0%	-6.9%	?	-0.5%	8.2µM*
Cc1c(C=O)c2cc(OCc3ccccc3)ccc2n1C	9.0%	1.9%	3.0%	-19.9	-7.1%	-1.3%
CCOc1cc(C2NC(=O)CCC2[N+](=O)[O-])cc(Br)c1OCC (stereo unspecified)	-19.0%	-4.1%	0.9%	-12.1	0.0%	-2.3%
COc1ccc(C(=O)NCC(c2ccc(N(C)C)cc2)N2CCc3ccccc32)cc1 (stereo unspecified)	7.31µM*	-30.6%	4.3%	.	.	8.2µM*
CCC1CCCCN1Cc1nc2c(c(=O)n(C)c(=O)n2C)n1CCC(C)C (stereo unspecified)	16.4µM*	2.6%	5.6%	20.4	-2.8%	14.6µM*
CCN(C(=O)c1c(C)oc2ncnc(N3CCCCC3)c12)c1cc(C)ccc1C	?	-6.7%	-25.5%	.	.	18.4µM*
CN1CCN(c2nc3c(S(=O)(=O)c4ccc(Cl)cc4)nnn3c3ccsc23)CC1	?	-24.6%	0.9%	.	.	?
Cn1c(CNC(=O)c2ccc(Cl)cc2)nnc1SCC(=O)NC1=NCCS1	?	-4.4%	?	5.2	26.6%	?
CN(CC(=O)Nc1sc2c(c1C#N)CCCCC2)Cc1nc2ccccc2c(=O)[nH]1	?	-15.8%	-5.7%	-6.2	-5.1%	18.4µM*
O=C(NCCCCc1ccccc1)c1cccc(NC(=O)C2CCC2)c1	-6.2%	-23.3%	-1.3%	-5.2	-10.5%	-29.8%
Cc1cccc(NS(=O)(=O)c2ccc(-n3cccn3)cc2)c1C	13µM*	0.1%	4.3%	-6.7	-0.5%	7.31µM*
COC(=O)c1ccccc1NC(=S)N(Cc1ccc2c(c1)OCO2)Cc1cc2cc(OC)ccc2[nH]c1=O	9.2µM*	-22.7%	?	0.0	28.0%	16.4µM*
O=C(Cn1cc2c(n1)CCCC2)NCCCN1CCN(c2ccccc2F)CC1	?	-32.0%	-16.8%	-9.6	3.5%	?
